Source: PubChem
PLAP act = human PLAP activation; P05187; purified PLAP enzyme, luminescent substrate read-out; stronger effect = higher value; activation fold at 20 µM; 96,000 tested, 1.2% active; AID 696; in the data active = activation fold above about 2
Target sequence (P05187 whole entry, looked up): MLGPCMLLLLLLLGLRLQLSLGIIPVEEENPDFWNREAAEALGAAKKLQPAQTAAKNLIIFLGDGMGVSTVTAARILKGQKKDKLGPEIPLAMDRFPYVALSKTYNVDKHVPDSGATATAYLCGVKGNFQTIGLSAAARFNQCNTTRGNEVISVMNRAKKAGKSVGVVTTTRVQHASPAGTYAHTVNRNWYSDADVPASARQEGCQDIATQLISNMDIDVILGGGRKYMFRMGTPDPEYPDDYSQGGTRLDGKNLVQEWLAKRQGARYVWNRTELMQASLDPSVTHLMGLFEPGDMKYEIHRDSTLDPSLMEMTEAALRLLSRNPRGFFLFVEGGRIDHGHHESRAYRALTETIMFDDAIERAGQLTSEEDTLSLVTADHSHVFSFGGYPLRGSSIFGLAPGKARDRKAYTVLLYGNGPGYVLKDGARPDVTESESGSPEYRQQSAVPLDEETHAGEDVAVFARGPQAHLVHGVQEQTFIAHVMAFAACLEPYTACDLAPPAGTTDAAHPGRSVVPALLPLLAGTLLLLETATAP
sEH inhibitor = soluble epoxide hydrolase (human) inhibition; 91,000 tested, 0.34% active; recombinant human sEH enzymatic activity assay; P34913; inhibition, % at 2 µM; in the data active = inhibition above about 80%
sEH activator = activators of human soluble epoxide hydrolase; purified human sEH enzymatic activity, activator screen; 91,000 tested, 0.04% active; activation, % at 2 µM; AID 717; in the data active = activation above about 37%
BAP1 block = blocks human BAP1 ubiquitin-AMC hydrolysis; recombinant BAP1, Ub-AMC hydrolysis fluorescence kinetic; stronger effect = lower value; calls only at 20 µM; AID 436; 72,000 tested, 0.48% active;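 active = activity remaining at or below 50% of control, provided the compound also passes the data quality filters; inactive = the rest, including low values that fail the filters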;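 note: 100% = DMSO wells rate and 0% = substrate alone blank rate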
* marks the source's active call; other numbers are inactive results; i = inactive; / = no result shown; + = active, no number. Hits are enriched below; roughly 1.5% of the tested compounds scored in any of these assays.

SMILES	PLAP act	sEH inhibitor	sEH activator	BAP1 block
Cc1ccc(C)c(NC(=S)NNC(=O)c2csc(C(C)C)c2)c1	/	8	-3	/
O=C(NNC(=S)NC(=O)c1cccnc1)c1ccccc1	2.1*	1	1	/
COc1ccccc1NC(=S)NNC(=O)c1cc(C)nn1C	/	-4	6	/
Cc1ccc(C)c(NC(=S)NNC(=O)c2ccc(Br)o2)c1	2.3*	2	-2	/
Cc1ccc(/C=c2\sc3nc(-c4ccco4)nn3c2=O)o1	1.4	0	4	i
CCN(CC)CCCNc1nc2cc(OC)c(OC)cc2c2nc(-c3ccccc3)nn12	2*	-12	10	/
CCOc1ccc(C(=O)Nc2c3c(nn2-c2ccc([N+](=O)[O-])cc2)CSC3)cc1	/	/	/	i
O=C1c2cccc([N+](=O)[O-])c2C(=O)N1C1C(=O)N(c2cccc(C(F)(F)F)c2)C1c1ccc(F)cc1 (stereo unspecified)	/	/	/	i
COCCCNC(=S)NNC(=O)c1ccc2c(c1)OCO2	2.2*	0	2	/
CCCCC(CC)CNC(=O)C1CCCN(S(=O)(=O)c2cnc[nH]2)C1 (stereo unspecified)	1.4	83*	-83	i
CCOc1ccc(-c2[nH]ncc2Oc2cccc(OC)c2)c(O)c1	2.6*	4	0	i
COc1ccccc1NC(=O)N(CCN1CCCC1)Cc1cc2cc(C)ccc2[nH]c1=O	/	5	0	/
C/C(=N/NC(=O)c1cc2ccccc2cc1O)C1C(=O)c2ccccc2C1=O	1.9	-12	8	/
Cc1ccc2c(CC(=O)O)cc(=O)oc2c1	/	/	/	i
C=CCSc1nnc(NC(=O)c2nc(SCC)ncc2Cl)s1	1	-2	2	/
Cc1ccc(-n2nnnc2SCC(=O)NCCC2=CCCCC2)c(C)c1	1	82*	-82	i
CCCCC1CCC(c2nn(CC(=O)O)c(=N)s2)CC1 (stereo unspecified)	/	/	/	i
COc1ccc(-c2nc3cc(NC(=O)Cc4ccc(OC)c(OC)c4)ccc3o2)cc1	1.8	80*	-80	/
O=C(NNC(=O)c1ccc(SCC2CCCO2)c([N+](=O)[O-])c1)c1ccc(Cl)c([N+](=O)[O-])c1 (stereo unspecified)	2.4*	5	-5	/
Cn1c(=O)oc2cc(S(=O)(=O)N3CCOCC3)ccc21	0.8	4	-6	i
CCCn1c(SCC(=O)c2cc(C)c(C)cc2C)n[nH]c1=O	2.2*	10	-10	/
CC(=O)c1nn(-c2cccc(Cl)c2)cc1C(=O)c1ccco1	0.9	/	/	i
c1ccc(Cn2c(-c3ccco3)nc3nc4ccccc4nc32)cc1	0.9	-40	38*	/
Cc1occc1C(=O)NNC(=O)Cc1ccccc1	1.1	-6	3	/
C=CCn1c(SCc2nc3ccccc3[nH]2)nnc1-c1ccccn1	2*	2	-4	i
SMILES	PLAP act	sEH inhibitor	sEH activator	BAP1 block
Cc1cc(=O)[nH]c(N2CCCC2)n1	0.8	15	-16	i
CC(Cc1cccs1)NC(=O)Nc1ccc(F)cc1 (stereo unspecified)	0.7	64	-65	/
O=C(NCN1CCCCC1)c1cnccn1	1.1	-7	6	i
CCC(=O)N1CCc2cc(S(=O)(=O)NC(Cc3ccccc3)C(=O)NC3CCCCC3C)ccc21 (stereo unspecified)	2.3*	-12	12	/
Cc1cc(SC(C)C(=O)Nc2c(C)n(C)n(-c3ccccc3)c2=O)nc2ccccc12 (stereo unspecified)	1.3	4	-1	/
O=C(c1ccco1)c1cn[nH]c1-c1ccc(Cl)cc1O	2.9*	10	-9	/
CCOc1ccccc1NC(=O)C1=C(C)NC(=O)NC1c1cccc2ccccc12 (stereo unspecified)	/	/	/	i
CS(=O)(=O)N(Cc1ccc(C(=O)NCCSCc2ccco2)cc1)c1ccccc1	0.8	81*	-81	/
CS(=O)(=O)N(CC(=O)NCc1ccccc1)C1CCCCC1	/	-4	8	/
O=C(CSc1nnc(-c2cccs2)n1-c1ccccc1)c1ccc2c(c1)OCCO2	1	/	/	i
C=CCc1c(C)nc(C)nc1N/N=C/c1ccccc1O	2.5*	-5	6	/
CCCCC(=O)Nc1ccc(S(=O)(=O)NC(=O)CC)cc1	/	/	/	i
CC1CCCN(C/C(O)=C(\C#N)c2nc3ccccc3[nH]2)C1 (stereo unspecified)	2*	-17	17	i
CCc1nc(SCC(=O)NNC(=O)C(C)C)c2ccccc2n1	2*	/	/	/
Cc1nnc(SCc2cc(=O)[nH]c(Nc3nc(C)c4ccccc4n3)n2)s1	/	12	-15	i
COC(=O)[C@@H](NC(=O)NCc1ccccc1Cl)C(C)C	0.8	89*	-89	i
COC(=O)/C=C1\S/C(=N/NC(=O)c2ccccc2)NC1=O	2.5*	-16	14	/
O=C(NC1CCCCCC1)C1CCCN(S(=O)(=O)c2cnc[nH]2)C1 (stereo unspecified)	1.1	/	/	i
CC(C)c1ccc(NC(=O)N2CCC(c3nc4ccccc4o3)CC2)cc1	0.8	96*	-96	i
Cc1cc(C)c2ccc(NN)nc2c1O	2*	0	-3	/
O=[N+]([O-])c1ccc(Oc2ccc(S(=O)(=O)Nc3ccc4c(c3)OCCO4)cc2)cc1	/	/	/	i
COCC(C)n1c(C)cc(C(=O)COc2ccc(S(=O)(=O)N3CCOCC3)cc2Cl)c1C (stereo unspecified)	2*	/	/	i
COc1cc(C2c3c(-c4ccccc4)n[nH]c3C(=O)N2c2ccccc2)ccc1O (stereo unspecified)	2.2*	4	-3	i
CCC1CCC/C1=N\NC(=O)c1cc(C)[nH]n1 (stereo unspecified)	2.3*	-5	6	/
CCC(C)(C)C1CCc2c(sc(NC(=O)c3cc(Cl)ccc3OC)c2C(N)=O)C1 (stereo unspecified)	/	/	/	i
SMILES	PLAP act	sEH inhibitor	sEH activator	BAP1 block
COc1cc2c(C(=O)NCc3ccc4c(c3)OCO4)cn(CC(C)C)c(=O)c2cc1OC	0.9	/	/	i
CC1CCN(C(C(=O)Nc2ccc3c(c2)OCO3)c2ccccc2)CC1 (stereo unspecified)	2.2*	-12	17	i
COc1ccc2nc(N=C(NC(=O)c3ccccc3)NC(=O)c3ccccc3)nc(C)c2c1	/	/	/	i
COC(=O)c1cn[nH]c1NC(=S)Nc1ccc(C)cc1Cl	1.1	12	-9	/
COc1ccc(O)c(-c2[nH]ncc2C(=O)c2ccccc2)c1	/	12	-10	/
Cc1ccc(C(=O)c2cn[nH]c2-c2cc(Cl)ccc2O)cc1	2.3*	9	-8	/
COc1ccc(OC)c(NC(=O)C2CCN(Cc3cnn(-c4ccccc4)c3-n3cccc3)CC2)c1	1.9	6	-8	/
Cc1cccc(N2C(=O)CN=C2Nc2nc(C)cc(C)n2)c1	2.6*	1	-4	/
CCOc1ccc(NC(=O)CN(C)CC(=O)Nc2cc(Cl)ccc2C#N)cc1OCC	2.1*	10	-7	/
Cn1cc(Br)c(C(=O)NNC(=O)c2cccc(Br)c2)n1	2.3*	3	0	/
COc1ccc(C(=O)Nc2nnc(-c3ccccc3)o2)cc1OC	2.1*	-3	4	i
CCCCc1nc(SCC(=O)Nc2ccc(S(N)(=O)=O)cc2)n[nH]1	2*	6	-7	/
CCOC(=O)c1ccc(NS(=O)(=O)c2cc(-c3nnnn3CC)ccc2OC)cc1	/	7	-7	i
COc1ccc(CNC(=O)/C=C/c2cc3c(cc2Br)OCO3)cc1	1	86*	-86	/
